In all, about 360,000 compounds went through this assay and about 17,000 (4.7%) were called active. Inconclusive results (about 5%) are left out. No stated cut-off is given here; in the data, active means activity change below about -50%; inconclusive means mostly about -30% to -49%; inactive means weaker than that. The sample as a whole holds a higher share of actives than the screen did.
Assay: qHTS for Inhibitors of Inflammasome Signaling: IL-1-beta AlphaLISA Primary Screen
Conditions: THP-1 LPS/ATP IL-1B secretion, 16 h; at 57.5 µM, hits give low values
Procedure, shortened: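 Secreted IL-1B measured by AlphaLISA bead assay after 16 h compound exposure of THP-1 cells; compounds (final up to 57.5 uM) added 1 h before LPS (250 ng/mL) and ATP (1.25 mM) stimulation; lower signal means less secretion.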
On the % scale 0 is the no-effect control and ±100 the full control effect.

Activity change, inactive:
CC1(C(=O)Nc2ccc3c(c2)OCCO3)CSCC(=O)N1CCOc1ccccc1 (centres undefined) -3.47%, OCCC#Cc1ccc(N2C(c3ccsc3)=Cc3ccc(F)cc3C2c2c[nH]c3ccccc23)cc1 (centres undefined) -15.9%, NC(=O)NC(CC(=O)NNC(=O)c1ccccn1)c1ccc(Cl)cc1 (centres undefined) 99.7%, O=C(COc1ccc(Br)cc1)OCC(=O)c1ccc[nH]1 -7.68%, Cc1cccc(NC(=O)Nc2ccc3c(c2)OCO3)n1 -14.3%, CC(C)CCNC(=O)c1[nH]c(C(F)(F)F)nc1-c1ccccc1 28.5%, O=C1[C@H]2[C@@H](c3ccc(C(F)(F)F)cc3)N[C@]3(CCCN(Cc4ccc(Br)cc4)C3=O)[C@H]2C(=O)N1Cc1ccccc1 -13.1%, COc1ccc(S(=O)(=O)N2CCCCCC2)cc1C(=O)N(C)Cc1cccc(OC)c1OC -8.59%, CC1CC(NC(=S)N(C)C)CC(C)(C)C1 (centres undefined) 31.1%, O=C(Nc1nnc(S(=O)(=O)N2CCCCCC2)s1)c1cccc(Br)c1 -9.2%, COc1ccc(S(=O)(=O)N2CCSCC2)cc1 0%, COc1cccc(C(O)Cc2nc3ccccc3n2C)c1OC (centres undefined) 11.4%, O=C1CCC/C(=N\NC(=O)NC2CCCCC2)C1 -10.6%, CCCCn1c(N)c(N(CC(C)C)C(=O)c2ccc(Br)o2)c(=O)[nH]c1=O -3.41%, Cc1ccc(C)c(S(=O)(=O)Nc2cc(C)on2)c1 -7.66%, COc1cc(OC)c(C(=O)NNC(=O)c2ccccc2-n2cccc2)cc1OC 3.76%, Cc1ccc(C(=O)Nc2ccc(NC(=O)c3cccs3)cc2)c(C)c1 -12.6%, O=C(NCCN1CCOCC1)C1CCN(S(=O)(=O)c2ccccc2)CC1 0.358%, CC(C)Oc1ccc(CCc2n[nH]c(=S)n2Cc2ccccc2)cc1 16.3%, Nc1ncnc2c1ncn2[C@@H]1O[C@H](C(=O)NCC(F)(F)F)[C@@H](O)[C@H]1O -18.1%, CC(C)CN1CCC1(C)C(=O)Nc1ccc(OC(F)F)cc1 (centres undefined) 14.2%, C=CCc1cc(C)ccc1OCCCn1ccnc1 -24.1%, COc1ccc(-n2cc(CN(C)Cc3n[nH]c(=O)[nH]3)c(-c3cccc(F)c3)n2)cc1 -3.96%, COCCNC(=O)C1C(=O)Nc2ccccc2C(=O)N1c1ccc2c(c1)OCCO2 (centres undefined) 23.8%, Cn1nccc1NC(=O)Nc1ccc(OC(F)(F)F)cc1 1.91%, FC(F)(F)c1cccc(NC(=S)Nc2cccc(Cl)c2)c1 -14.7%, NC1=NOC(=O)C1C1CCCCC1 (centres undefined) -14.1%, N#Cc1c(N)n(CCOC(=O)c2ccc(Cl)cc2)c2nc3ccccc3nc12 -16.3%, COc1cc(S(=O)(=O)N(Cc2cccs2)C2CC2)ccc1-n1cnnn1 0%, C[C@H]1CN([C@@H](C)CO)S(=O)(=O)c2ccc(Br)cc2O[C@H]1CN(C)C(=O)c1cnccn1 7.37%, CCN1CCCC1CNC(=O)c1ccc2c(c1)NC(=O)/C(=C\c1ccccc1F)S2 (centres undefined) -14.5%, CCOc1ccccc1-c1cc(C(=O)N/N=C(\C)c2cccnc2)c2ccccc2n1 6.38%, O=C(Nc1ccc(N2C(=O)c3cccc4cccc(c34)C2=O)cc1)c1ccc(N2CCCCC2)c([N+](=O)[O-])c1 -6.25%, COc1ccc(-c2cc(C(F)(F)F)nc(SCCC(=O)NCc3ccco3)n2)cc1 -20.3%, Cc1ccc(C2Nc3ccccc3C(=O)N2CCN2CCNC2=O)cc1 (centres undefined) 10.9%, COc1ccc(CNC(=O)C2CCN(S(C)(=O)=O)CC2)cc1 14.1%, O=C(C[C@H]1C[C@@H]2c3cc(NC(=O)C4CCC4)ccc3O[C@@H]2[C@H](CO)O1)NC1CCCCC1 13%, COc1ccc(CC(=O)NCc2nnc(SCC(=O)Nc3ncc(C)s3)n2C)cc1 15.7%, Cc1cccc(-c2noc(-c3ccc(F)cc3)n2)c1 19.9%, CCNC(=S)Nc1ccc(OC(F)(F)F)cc1 -1.65%, Cc1cc(C)c(C=NNc2nc3c([nH]2)c(=O)n(C)c(=O)n3C)c(C)c1 -9.11%, CC1(c2ccccc2)NC(=O)N(CC(=O)Nc2cc(Cl)ccc2N2CCOCC2)C1=O (centres undefined) 1.47%, COc1ccccc1N1N=C(c2cccs2)CC1c1ccccc1 (centres undefined) 24%, O=C(CCCCCn1c(=S)[nH]c2ccsc2c1=O)NC1CCCCC1 7.06%, Cc1ccccc1-c1cc(C(=O)NCC2CC2)n(CC2CC(c3cccnc3)=NO2)n1 (centres undefined) -18.9%, O=C1NC[C@H](CCCCN2C[C@H](Cc3ccc(O)cc3)N(CCc3ccccc3)C(=O)C2=O)N(CCc2ccccc2)C1=O 4.59%, C[C@H](CO)N1C[C@H](C)[C@@H](CN(C)C(=O)C2CCCCC2)OCc2cnnn2CCCC1=O 2.8%, Nc1[nH]c(C(=O)c2ccccc2)c(-c2ccncc2)c1C(=O)NCc1cccc2ccccc12 7.69%, CN1OC[C@@H]2CN(C(=O)c3ccc(-c4ccccc4)cc3)[C@H](c3ccc(-c4cccc(F)c4)cc3)C[C@@H]21 56.8%, CCN(CC(=O)NCCCN1CCOCC1)S(=O)(=O)c1cc(Cl)ccc1Cl -11.7%, COc1ccc(N2C(=O)c3ccccc3NC2c2ccc(OC)c(CN3CCOCC3)c2)cc1 (centres undefined) -2.56%, CN(CC(=O)Nc1ccccc1[N+](=O)[O-])Cc1ccc(Br)cc1 -6.83%, O=C(Nc1ccc(C(=O)O)cc1)/C(=C\c1ccccc1)NC(=O)c1ccc(Br)cc1 -0.689%, C=CCOc1ccccc1CNn1c(C)n[nH]c1=S 0.633%, O=C1C=C(NS(=O)(=O)c2ccccc2)C(=O)c2ccccc21 -0.814%, N#C/C=C\Oc1ccc(Cl)cc1N -9.78%, O=C(Nc1ccc(Cl)cc1)N1CCc2[nH]c3ccccc3c2C1 -18.5%, CC1CC(C)CN(CC(=O)N2c3ccccc3CCc3ccccc32)C1 (centres undefined) -6.12%, Cc1nc2nc3c(cn2n1)C(=O)CC(c1ccccc1)C3 (centres undefined) 20.9%, O=C(COC(=O)CCc1c[nH]c2ccccc12)Nc1cccc(Cl)c1 8.98%, Cc1ccc(S(=O)(=O)N2CC3C(=O)C[C@@H](c4ccccc4Cl)N(S(=O)(=O)c4ccc(C)cc4)C3CC2c2ccccc2)cc1 (some centres undefined) -22%, CC(Nc1ccc([N+](=O)[O-])cc1[N+](=O)[O-])c1ccccc1 (centres undefined) 5.52%, Cc1cc(C)n(-c2ccc(C(=O)O)cc2[N+](=O)[O-])n1 40.6%, C[C@H]1CN([C@@H](C)CO)C(=O)CCCn2nncc2CO[C@@H]1CN(C)S(=O)(=O)c1cccc(C#N)c1 22.7%, CC(=O)c1ccc(NC(=O)C(C)NCc2ccc(Cl)cc2)cc1 (centres undefined) -14.8%, CCc1nc2ccc(C(=O)N(C)Cc3ccco3)cn2c1N(C)C(=O)Cc1ccccc1 -0.908%, CNc1cc(-c2c(OC)cccc2OC)ncn1 22.1%, CC(C)C1CCN(C(=O)C2CCC(=O)N(C3CCCCCC3)C2)CC1 (centres undefined) -3.63%, CCn1c(=S)[nH]c2cc(S(=O)(=O)N3CCOCC3)ccc21 46.6%, Cc1cc(C)c2[nH]c(=O)c(C(c3nnnn3Cc3ccc4c(c3)OCO4)N3CCCC3)cc2c1 (centres undefined) -10.3%, CSc1ncnc2c1ncn2CCCNCc1cccs1 19.3%, C[C@@H]1CN([C@@H](C)CO)C(=O)c2cc(Br)cnc2O[C@@H]1CN(C)C(=O)C1CCCCC1 -1.93%, COc1ccc(CCNc2cc(C)nc3c(-c4ccc(Cl)cc4)c(C)nn23)cc1OC 15.4%, Cc1ccc(C(=O)OCC(=O)NC2CCCCCCC2)cc1C 8.07%

Activity change, active:
COc1ccccc1-n1c(C)nc2cc(C(=O)NCc3ccc4c(c3)OCO4)ccc21 -65.9%, CCN(CC)S(=O)(=O)c1ccc(N2CCCC2)c(NC(=O)c2ccc([N+](=O)[O-])o2)c1 -86.5%, O=C(NNc1c2ccccc2nc2ccccc12)c1cc2ccccc2cc1O -60.2%, O=C(CCN1CCc2ccccc2C(O)(c2ccccc2)C1)c1ccc2c(c1)OCCO2 (centres undefined) -101%, Cc1cccc2sc(N(CCCN(C)C)C(=O)CCS(=O)(=O)c3ccccc3)nc12 -96.3%, CCCCOCCCNC(=O)C[C@@H]1C[C@@]2(C(=O)OC)CCCCC=C2N(CCC2=CCCCC2)C1=O -57.4%, CCOC(=O)c1nnn(CC(=O)Nc2cccc(F)c2)c1C(=O)OCC -64.5%, COCCNc1cc(-c2ccccc2)nc2cc(-c3cccc(F)c3)nn12 -67.2%, CCOC(=O)C(=Cc1ccccc1OC)C(=O)OCC -99.3%, COc1ccc(Oc2cn[nH]c2-c2ccc(OC)cc2O)cc1 -82.8%, Cc1ccc(NC(=O)c2cnc(SCC(=O)NCC3CCCO3)n(C)c2=O)cc1 (centres undefined) -103%, O=[N+]([O-])c1ccc(C=Nc2ccc(Cl)cc2Cl)s1 -106%, CCN(CC)S(=O)(=O)c1ccc(N2CCN(C)CC2)c(NC(=O)Nc2ccccc2F)c1 -72.3%, O=C1CC(c2ccccc2)=NN1c1ccc([N+](=O)[O-])cc1 -62.7%, CCCCCOc1ccc(CSC2=NCCN2)cc1[N+](=O)[O-] -93.2%, O=S1(=O)C=C(SCCN2CCCC2)c2ccccc21 -84.4%, Cc1ccc(C(=O)Nc2ccccc2-c2ccccc2)cc1S(=O)(=O)Nc1ccccc1 -69.2%, CN1CCN(c2nc(Nc3ccc(O)cc3)nc3ccccc23)CC1 -96.2%, Cn1cc([N+](=O)[O-])c(C(=O)Nc2ccc3c(c2)OCCO3)n1 -66.8%, C/C(=N\N=C(N)N)c1ccc(Cl)cc1 -86.4%

Reference: PubChem BioAssay AID743279 (National Center for Advancing Translational Sciences (NCATS), 2014)
